Entries with a potency or affinity are not part of this list.
Each molecule was assayed on Cryptococcus neoformans. Conditions: Concentration 20 uM; ASSAY_TEST Inhibition of Fungal Growth; detection method Resazurin; Absorption (OD600-OD570); plate type 384well; NBS; CORNING #3640.
Molecule `O=C(O)c1ccccc1-c1ccccc1C(=O)Nc1ccc2c(c1)nc(O)c1ccccc12` has an Inhibition of -6.01%. `COc1cccc(NC(S)=Nc2ccc(O)cc2)c1` showed an Inhibition of -9.84%. `Cc1cnc2c(N)cc(C)c(C)c2c1` was tested, and the Inhibition was -10.43%. `CC(C)c1ccc(-c2nc3ccccc3s2)cc1` showed an Inhibition of -7.1%. For `Cn1ncc2c(Nc3cccc(Cl)c3)nc(Nc3cccc(Cl)c3)nc21`, the Inhibition was -11.25%. `COc1ccc(C(=S)N2CCN(c3cccc(Cl)c3)CC2)cc1` showed an Inhibition of -10.07%. In the case of `CC(C)(C)n1nc(C2CC2)cc1NC(=O)Nc1ccccc1`, the Inhibition is reported as -6.02%. `c1ccc(-c2nc[nH]c2-c2ccccc2)cc1` gave an Inhibition of -10.72%. `O=C(Nc1ccc(Cl)c(Cl)c1)Nc1ccccc1O` showed an Inhibition of 15.14%. `Cc1ccc(/N=N\c2c(O)ccc3[nH]nnc23)cc1` showed an Inhibition of -12.82%. `CCOC(=O)Nc1csnn1` showed an Inhibition of -5.84%. `O=C(O)c1cc(O)ccc1/N=N/c1ccccc1` gave an Inhibition of -9.07%. In the case of `COc1cc2c(c(OC)c1O)C(=O)CO2`, the Inhibition is reported as -3.51%. `Cc1nc2ccccc2nc1NS(=O)(=O)c1ccc(N)cc1` showed an Inhibition of -5.27%. In the case of `CNC1(C(N)=O)CCNCC1`, the Inhibition is reported as -6.49%. `Cc1cccc(C(O)C(O)c2cccc(C)n2)n1` (centres undefined) was tested, and the Inhibition was -7.77%. With `COc1cc(/C=N/N=c2\[nH]c3c(=O)n(C)c(=O)n(C)c3[nH]2)ccc1O` the Inhibition was 33.61%. With `COc1ccc(/N=N/c2ccc(N)nc2N)cc1` the Inhibition was -6.06%. `CCC(CO)Nc1nc2ccc(Cl)cc2c2ccccc12` (centres undefined) showed an Inhibition of -2%. Work on `CSc1ccc(NC(=O)Nc2cc(C)ccn2)cc1` yielded an Inhibition of -8.58%. For `CC1CCC(C(C)C)C(NC(=O)c2ccncc2)C1` (centres undefined), the Inhibition was -11.13%. Work on `Cc1ccc(C)c(-n2c(-c3ccc(Br)cc3)cs/c2=N\C(=O)c2ccccc2F)c1` yielded an Inhibition of -4.37%. `O=C1C(Br)=Cc2cccc3cccc1c23` showed an Inhibition of 12.78%. Work on `Cn1ncc2c(Nc3ccc(Br)cc3)nc(Nc3ccc(Br)cc3)nc21` yielded an Inhibition of -3.38%. `NC(=O)c1cc(C(N)=O)nc(Cl)n1` gave an Inhibition of -9.62%. With `O=S(=O)(O)c1ccc(/N=N/c2ccccc2)cc1` the Inhibition was -15.64%. For `CCOC(=O)Nc1cc2c(c(N)n1)N=C(c1ccccc1)CN2`, the Inhibition was -8.89%. `Cc1nc2ccc(Cl)cn2c1[N+](=O)[O-]` showed an Inhibition of -3.42%. With `CC(C)(C)c1ccc(C(=O)Nc2ccc(S(N)(=O)=O)cc2)cc1` the Inhibition was -15.62%. In the case of `O=C(O)c1cnn2c(S)ncnc12`, the Inhibition is reported as -3.32%. Molecule `c1ccc(-c2nnc3oc(-c4cccs4)nn23)cc1` has an Inhibition of 28.69%. `Clc1ccccc1-c1nc(-c2ccncc2)no1` [PIFEXOLE] showed an Inhibition of -16.63%. Work on `COC1OC(O)C(NC(=O)C(F)(F)F)CC1O` (centres undefined) yielded an Inhibition of -8.11%. `C=CCNC(=O)C1COc2ccccc2O1` (centres undefined) was tested, and the Inhibition was -7.01%. `Cn1c(=O)c2c(nc(Cc3ccc(N)cc3)n2C)n(C)c1=O` was tested, and the Inhibition was -5.25%. `CSc1nc(C)cc(S)n1` showed an Inhibition of -4.48%. In the case of `O=C(OCC(O)COC(=O)c1cccnc1)c1cccnc1`, the Inhibition is reported as -7.06%. Work on `CN1CCN(C(=O)Nc2ccc([N+](=O)[O-])cc2)CC1` yielded an Inhibition of -7.02%. For `CCCc1cc(=O)oc2c3c(c4c(c12)OC(C)(C)C=C4)OC(C)[C@H](C)[C@@H]3O` (some centres undefined), the Inhibition was -3.22%.

— ChEMBL document CHEMBL4296182, “CO-ADD screening of NIH NCI Diversity Set V”
